This is an account of results in PubChem BioAssay (NCATS).

Where “and” joins values, the source holds several entries; their conditions need not be identical. Equal values may be shown once. Inconclusive results are not listed. The source holds several records for some structures; these can differ, active in one and inactive in another. Calls of active or inactive are those of the source. The call rests on the fitted dose curve; in most records, active means well fitted curve in the direction sought with a large enough effect; inconclusive means small, poorly fitted or top-dose-only effect, or another doubt; inactive means no such curve, though single readings can be large; an effect the other way counts as inactive or inconclusive.

Experiment [1] deals with Glutathione peroxidase 1 (Homo sapiens) (UniProt P07203). Put plainly: Primary qHTS Assay for Inhibitors of Recombinant Selenoprotein Glutathione Peroxidase 1 (GPX1) (AID 1845191). Further: nearly all actives have a fitted effect of over 65% in size. Further: potency means the concentration at half of the fitted maximal effect. The procedure, abridged:
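Recombinant GPX1 (10 nM final) was preincubated with compound for 30 min at room temperature, then reacted with 1 mM GSH, 0.5 mM CHP, 0.5 mM NADPH and 100 nM glutathione reductase; NADPH fluorescence (340/450 nm) was read at 0 and 15 min.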
A general note: In qHTS, concentration-response curves come from the screen itself.

Experiment [2] addresses Phospholipid hydroperoxide glutathione peroxidase GPX4 (Homo sapiens) (UniProt P36969). Put plainly: Primary qHTS Assay for Inhibitors of Recombinant Selenoprotein Glutathione Peroxidase 4 (GPX4) (AID 1845192). Further: nearly all actives have a fitted effect of over 65% in size. Further: potency means the concentration at half of the fitted maximal effect. A digest of the protocol: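 GR-coupled readout: 100 nM GR, 1 mM GSH, 0.5 mM NADPH; NADPH fluorescence (ex 340/em 450 nm) read at t=0 and after 15 min RT. GPX4 200 nM, preincubated 30 min with compound; substrate 0.5 mM CHP.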

In experiment [3] the target is Luciferin 4-monooxygenase (Photinus pyralis) (UniProt P08659). As to the kind of experiment: Primary firefly luciferase (FLuc) qHTS assay for identification of artifact compounds. (AID 1845220). Further: nearly all actives have a fitted effect of over 60% in size. A digest of the protocol: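 qHTS, 15 min compound preincubation with substrate (10 uM luciferin, 10 uM ATP) at RT, then 10 nM FLuc; 5 min; luminescence; % inhibition vs no-enzyme/DMSO controls, 4-parameter Hill fit.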

Experiment [4] has as its system Nanoluciferase (engineered Oplophorus gracilirostris luciferase). As to the kind of experiment: Primary Nanoluciferase (NLuc) qHTS assay for identification of artifact compounds. (AID 1845222). The procedure, abridged:
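Luminescence read-out of secreted NLuc in S16 cell conditioned medium (1:55); compounds tested with 15 min RT preincubation, then Nano-Glo substrate 1:100, 5 min. % inhibition vs no-enzyme and DMSO controls, 4-parameter Hill fit.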

Experiment [5] is described as follows: Primary redox qHTS assay for identification of artifact compounds. (AID 1845223). The procedure, abridged: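 Amplex Red (25 uM) and HRP (250 mU/mL) in HBSS, with compounds for 15 min, then 250 uM DTT for 30 min, room temperature, dark. Fluorescence 525/598 nm read; normalized to DMSO and 10 uM DA3003; Hill fit.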
The nature of experiment [6]: Quantitative High-Throughput drug screen in 47 multiple myeloma cell lines against the NCATS MIPE library collection: EJM_DSMZ cell viability assay (AID 1918926; further: nearly all actives have a fitted effect of over 30% in size; further: potency means the concentration at half of the fitted maximal effect). The procedure, abridged:
(§1)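 Relative luminescence from CellTiter-Glo served as the viability signal, referenced to DMSO-treated (100%) and cell-free medium (0%) controls. Treatment lasted 48 hours at 37C with 500 cells per well.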

Experiment [7] in a line: Quantitative High-Throughput drug screen in 47 multiple myeloma cell lines against the NCATS MIPE library collection: ARP1_JJKsccF8 cell viability assay (AID 1918928; further: nearly all actives have a fitted effect of over 40% in size). A digest of the protocol:
(§2)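 Myeloma cells, 500 per well, were exposed to MIPE 4.0 drugs by pin transfer for 48 h at 37 °C, 5% CO2. Viability was read as ATP luminescence with CellTiter-Glo, normalised to DMSO-only (100%) and medium-only (0%) wells.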

A short description of experiment [8]: Quantitative High-Throughput drug screen in 47 multiple myeloma cell lines against the NCATS MIPE library collection: Karpas620_DSMZ cell viability assay (AID 1918959). Further: nearly all actives have a fitted effect of over 30% in size. The procedure, abridged:
(§3)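 Viability readout: CellTiter-Glo luminescence following 5 min room-temperature incubation with reagent. Prior exposure: 48 h, 37C, humidified 5% CO2, 500 cells per well.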

The nature of experiment [9]: Quantitative High-Throughput drug screen in 47 multiple myeloma cell lines against the NCATS MIPE library collection: KMM1_JCRB cell viability assay (AID 1918960). Further: nearly all actives have a fitted effect of over 30% in size. A digest of the protocol: as §2
Experiment [10] can be described thus: Quantitative High-Throughput drug screen in 47 multiple myeloma cell lines against the NCATS MIPE library collection: FR4_PLB cell viability assay (AID 1918924; further: nearly all actives have a fitted effect of over 35% in size; further: potency means the concentration at half of the fitted maximal effect). A digest of the protocol: as §3
Experiment [11] can be described thus: Quantitative High-Throughput drug screen in 47 multiple myeloma cell lines against the NCATS MIPE library collection: AMO1_DSMZ cell viability assay (AID 1918927; further: nearly all actives have a fitted effect of over 30% in size). The procedure, abridged: as §1
A short description of experiment [12]: Quantitative High-Throughput drug screen in 47 multiple myeloma cell lines against the NCATS MIPE library collection: ARD_JJKsccE7 cell viability assay (AID 1918929). A digest of the protocol:
as §1

The nature of experiment [13]: Quantitative High-Throughput drug screen in 47 multiple myeloma cell lines against the NCATS MIPE library collection: KHM11_PLB cell viability assay (AID 1918962). Further: nearly all actives have a fitted effect of over 35% in size. Further: potency means the concentration at half of the fitted maximal effect. A digest of the protocol:
as §3

The nature of experiment [14]: Quantitative High-Throughput drug screen in 47 multiple myeloma cell lines against the NCATS MIPE library collection: JIM3_ECACC cell viability assay (AID 1918963; further: nearly all actives have a fitted effect of over 35% in size). The procedure, abridged:
as §3

Experiment [15] can be described thus: Quantitative High-Throughput drug screen in 47 multiple myeloma cell lines against the NCATS MIPE library collection: JIM1_ECACC cell viability assay (AID 1918964). A digest of the protocol:
as §1

Experiment [16] can be described thus: Quantitative High-Throughput drug screen in 47 multiple myeloma cell lines against the NCATS MIPE library collection: Delta47_JCRB cell viability assay (AID 1918925; further: nearly all actives have a fitted effect of over 45% in size). The procedure, abridged:
as §1

Experiment [17] in a line: Quantitative High-Throughput drug screen in 47 multiple myeloma cell lines against the NCATS MIPE library collection: Karpas417_ECACC cell viability assay (AID 1918961). As to conditions: Karpas417 myeloma viability, CellTiter-Glo ATP luminescence, 48 h; viability (% of DMSO): at 45.8 µM (top of the series). A digest of the protocol: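 Approved and investigational drugs from MIPE 4.0 were added by pin tool to 500 cells per well. After 48 hours at 37C, ATP-based CellTiter-Glo luminescence indicated remaining viability.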
(In general: Cellular ATP, detected with luciferase, serves as a proxy for viable cell number.)

Experiment [18] is described as follows: Primary fluorescence-based thiol-reactive (MSTI) qHTS assay for identification of artifact compounds. (AID 1845221).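 Further: thiol-reactive compounds lower the probe fluorescence signal; nearly all actives have a fitted effect of over 65% in size.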 The procedure, abridged: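 Probe: MSTI 4 uM, PBS pH 7.4, 2% DMSO. Incubation 1 h, RT, light-protected. Readout fluorescence 525/598 nm.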

Chain of Glutathione peroxidase 1 (Homo sapiens) (P07203 whole entry, looked up): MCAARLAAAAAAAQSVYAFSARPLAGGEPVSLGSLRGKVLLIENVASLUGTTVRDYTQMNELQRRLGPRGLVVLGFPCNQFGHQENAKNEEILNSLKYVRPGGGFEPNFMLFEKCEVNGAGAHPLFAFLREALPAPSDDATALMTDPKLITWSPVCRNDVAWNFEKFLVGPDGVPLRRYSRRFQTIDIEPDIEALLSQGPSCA
Chain of Phospholipid hydroperoxide glutathione peroxidase GPX4 (Homo sapiens) (P36969 whole entry, looked up): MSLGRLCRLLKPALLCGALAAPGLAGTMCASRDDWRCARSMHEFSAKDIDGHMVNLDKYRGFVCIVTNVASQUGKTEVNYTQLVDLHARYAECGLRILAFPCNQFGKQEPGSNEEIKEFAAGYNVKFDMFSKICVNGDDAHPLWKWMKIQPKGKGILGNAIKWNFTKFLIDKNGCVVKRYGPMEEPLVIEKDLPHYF

With `C=C(c1ccc(C(=O)O)cc1)c1cc2c(cc1C)C(C)(C)CCC2(C)C`, the Potency result in experiment [1], in [3], in experiment [6], in experiment [7], in experiment [8] and in [9] was “inactive” each time. Besides, in [2], the Potency was 6.31 µM (active) and inactive and 8.06 µM (active). The compound was classed as inactive in experiment [4] and in experiment [5].

Consider `Cc1cc(=O)oc2cc(O)ccc12`, for which the Potency was 18 µM (active) and 4.09 µM (active) in [1]; 12.8 µM (active) and 1.61 µM (active) in experiment [2]; 0.0662 µM (active) in experiment [13]. Besides, the Potency entry in experiment [10], in experiment [6], in experiment [11], in experiment [7], in experiment [12] and in experiment [8] was “inactive” each time. The Potency entry in [9] and in experiment [14] was “inactive” each time.

Regarding `CCCc1cc(=O)[nH]c(=S)[nH]1`, the Potency entry in experiment [1], in [2], in experiment [10], in experiment [6], in experiment [11] and in experiment [7] was “inactive” each time. For the same compound, the Potency result in [12], in experiment [14] and in [15] was “inactive” throughout.

As to `COc1ccc2cc([C@H](C)C(=O)O)ccc2c1`, the Potency entry in [1], in experiment [2], in experiment [3], in [10], in experiment [6] and in experiment [11] was “inactive” in each case. Moreover, the Potency entry in experiment [7], in experiment [12], in experiment [8], in experiment [9] and in experiment [15] was “inactive” in each case. Besides, the result in experiment [5] was inactive. The Potency in experiment [13] was 29.6 µM (active).

In the case of `C[Se]CCC(N)C(=O)O` (stereo unspecified), the Potency entry in experiment [1], in experiment [2], in [10], in experiment [16], in experiment [6] and in [7] was “inactive” throughout. For the same compound, the Potency result in [12], in [9], in experiment [17] and in experiment [15] was “inactive” each time.

Turning to `CC(=O)Nc1ccc(O)cc1`, the Potency entry in experiment [1] and in [2] was “inactive” throughout.

On to `CC(=O)O[C@H]1C(=O)[C@@]2(C)C([C@H](OC(=O)c3ccccc3)[C@]3(O)C[C@H](OC(=O)[C@H](O)[C@@H](NC(=O)c4ccccc4)c4ccccc4)C(C)=C1C3(C)C)[C@]1(OC(C)=O)CO[C@@H]1C[C@@H]2O` (stereo partly specified), for which the Potency entry in experiment [1], in experiment [2], in experiment [3], in [18], in experiment [10] and in [6] was “inactive” each time. Besides, the Potency result in experiment [7], in experiment [13] and in [14] was “inactive” in each case. Besides, the call in [4] and in [5] was inactive.

For `NS(=O)(=O)c1cc(C(=O)O)c(NCc2ccco2)cc1Cl`, the Potency result in experiment [1], in experiment [2], in [10], in experiment [16], in experiment [6] and in experiment [7] was “inactive” in each case. Also, the Potency result in experiment [8], in [9], in experiment [14] and in [15] was “inactive” each time.

Regarding `CCCCN(CCCC)CCC(O)c1cc2c(Cl)cc(Cl)cc2c2cc(C(F)(F)F)ccc12` (stereo unspecified), the Potency result in [1], in [2], in [7], in experiment [12] and in experiment [8] was “inactive” in each case. The Potency in experiment [10] was 20.9 µM (active); in experiment [6], 0.264 µM (active).

Regarding `CN(C)CCc1c[nH]c2ccc(Cn3cncn3)cc12`, the Potency entry in experiment [1], in experiment [2], in experiment [10], in experiment [16], in [6] and in [7] was “inactive” throughout.

For `Nc1cc(C(Cl)=C(Cl)Cl)c(S(N)(=O)=O)cc1S(N)(=O)=O`, the Potency result in experiment [1], in experiment [2], in experiment [10], in experiment [16], in [6] and in experiment [11] was “inactive” in each case. Besides, the Potency result in experiment [7], in experiment [12], in [8], in [9], in [17] and in experiment [14] was “inactive” throughout. In [15], the Potency entry was “inactive”.
